This excerpt belongs to a sample that is enriched for hits.
GIRK2 act: activators of NPY4-receptor-primed GIRK2 channels, summary, cell-based, HEK293, thallium flux; 34,000 tested, under 10 active; AID 1259324, 2017; activation (% efficacy), % for hits at 37.5 µM; HEK293 GIRK2/NPY4 cells, thallium flux fluorescence;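 active means primary screen hit, no activity in plain HEK293 cells, and in GIRK2-only cells above 5% efficacy rising with concentration; inactive means the rest, including fluorescent compounds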;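 further: efficacy is normalized control-subtracted fluorescence 15 s after thallium addition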
GluA2 TARP mod: modulators of GluA2-stargazin AMPA receptor complexes, primary screen, cell-based, membrane potential dye | AID 1259245, 2017 | calls only at 30 µM | hit rate 3.5% among 40,000 | HEK293 GluA2+stargazin, membrane potential dye (FDSS), glutamate EC50; hits were called plate by plate, in both directions | Voltage-dependent calcium channel gamma-2 subunit (Mus musculus) + Glutamate receptor 2 …;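 active means any of four per-well response measures lying three or more SD from its plate-wide compound average, in either direction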
Target sequence (O88602 whole entry, looked up): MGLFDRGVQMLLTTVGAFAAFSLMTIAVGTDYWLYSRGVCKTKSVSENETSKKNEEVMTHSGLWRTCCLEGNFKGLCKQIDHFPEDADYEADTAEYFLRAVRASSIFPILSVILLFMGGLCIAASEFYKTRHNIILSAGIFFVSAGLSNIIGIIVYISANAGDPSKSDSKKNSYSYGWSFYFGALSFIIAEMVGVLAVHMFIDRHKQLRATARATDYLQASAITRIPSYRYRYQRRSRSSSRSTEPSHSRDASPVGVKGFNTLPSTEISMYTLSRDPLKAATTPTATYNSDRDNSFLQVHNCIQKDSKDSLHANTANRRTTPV
Target sequence (P19491 whole entry, looked up): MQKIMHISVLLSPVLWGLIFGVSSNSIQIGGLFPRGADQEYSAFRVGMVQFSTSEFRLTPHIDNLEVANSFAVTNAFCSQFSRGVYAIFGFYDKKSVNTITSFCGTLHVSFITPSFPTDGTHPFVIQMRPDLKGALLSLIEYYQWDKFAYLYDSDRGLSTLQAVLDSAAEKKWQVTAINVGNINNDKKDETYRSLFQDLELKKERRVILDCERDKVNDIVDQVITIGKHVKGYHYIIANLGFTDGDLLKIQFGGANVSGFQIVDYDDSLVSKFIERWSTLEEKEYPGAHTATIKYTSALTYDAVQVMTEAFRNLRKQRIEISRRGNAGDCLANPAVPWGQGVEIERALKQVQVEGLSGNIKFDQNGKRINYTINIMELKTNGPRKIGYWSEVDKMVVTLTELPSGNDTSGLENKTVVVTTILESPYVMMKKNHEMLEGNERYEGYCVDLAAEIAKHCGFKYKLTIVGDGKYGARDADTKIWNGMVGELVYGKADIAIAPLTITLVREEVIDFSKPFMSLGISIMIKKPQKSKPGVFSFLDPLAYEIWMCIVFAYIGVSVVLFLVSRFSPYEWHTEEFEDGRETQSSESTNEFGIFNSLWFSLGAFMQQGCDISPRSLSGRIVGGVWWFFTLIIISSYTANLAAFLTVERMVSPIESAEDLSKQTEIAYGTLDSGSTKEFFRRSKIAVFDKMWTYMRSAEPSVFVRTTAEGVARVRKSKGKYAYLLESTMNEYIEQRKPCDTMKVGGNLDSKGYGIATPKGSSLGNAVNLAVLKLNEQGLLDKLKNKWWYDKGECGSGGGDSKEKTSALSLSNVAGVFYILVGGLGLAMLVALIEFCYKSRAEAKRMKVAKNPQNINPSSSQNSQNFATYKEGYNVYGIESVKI
Numbers without * were called inactive; i = inactive; nt = not tested or not shown; + = active, no number; ! = a repeat was not active.

SMILES | GIRK2 act | GluA2 TARP mod
Cc1cc(F)ccc1S(=O)(=O)NCC1CCN(C2CCCC2)CC1 | i | i
O=C(NCCn1nc(-c2ccc(Cl)cc2)ccc1=O)NC1CCCCC1 | i | i
O=C(CCCS(=O)(=O)c1ccc(Cl)cc1)Nc1nc(-c2cc([N+](=O)[O-])cs2)cs1 | nt | i
COc1ccc(CC(=O)Nc2cc(C3CC3)nn2-c2nc(C(C)C)cc(=O)[nH]2)cc1OC | i | i
COc1ccc(S(=O)(=O)CC(=O)Nc2nc3ccc([N+](=O)[O-])cc3s2)cc1 | i | i
O=C(Nc1ccc(-n2cnnn2)cc1)C1COCC(=O)N1Cc1ccccc1 (stereo not drawn) | i | i
Cc1cccc(Cn2c(=O)c3nscc3n(CC(=O)Nc3ccccc3C)c2=O)c1 | i | i
O=C(Cc1ccc(NS(=O)(=O)c2cccc(Cl)c2)cc1)NC1CC1 | i | i
Cc1csc(NC(=O)Cc2cc(-c3ccc(Cl)cc3)on2)n1 | i | i
O=C(/C=C/c1ccc2c(c1)OCO2)Nc1ccc2c(c1)CN(C(=O)C1CC1)CC2 | i | i
COc1cccc(C(=O)Nc2nnc(-c3ccc(C)c(C)c3)o2)c1 | i | i
COc1ccc(S(=O)(=O)CCCC(=O)Nc2nc(-c3cc([N+](=O)[O-])cs3)cs2)cc1 | i | +
CC(=O)Cc1nsc(NC(=O)c2ccc(-c3c(Cl)cccc3Cl)o2)n1 | nt | i
COc1ccc(F)cc1S(=O)(=O)N1CCN(CCn2ccnc2)CC1 | i | nt
COc1ccc(-c2nnc(NC(=O)C3CC3)o2)c(OC)c1 | nt | +
O=C(NCC(O)(c1ccccc1)C(F)(F)F)C1COc2ccccc2O1 (stereo not drawn) | i | i
COc1cc(/C=C/C(=O)Nc2nnc(-c3ccn(C)n3)o2)cc(OC)c1OC | i | +
O=C(c1ccc(S(=O)(=O)N2CCOCC2)cc1)N(C(=O)N1CCCCC1)c1cccc(Cl)c1 | i | +
CCCC(CCC)C(=O)N1CCN(c2nccn2C)CC1 | i | nt
O=C(Nc1ccc(CC(=O)N2CCOCC2)cc1)c1cc(Br)ccc1Cl | i | i
Cn1c(O)c(N=Nc2nc3c(c(=O)n(Cc4ccccc4)c(=O)n3C)n2C)c(=O)n(C)c1=O | nt | +
CC12CC3CC(C)(C1)CC(CN1CCOCC1)(C3)C2 | nt | i
CCOc1ccc(NC2=C/C(=N/S(=O)(=O)c3ccc(OC)cc3)c3ccccc3C2=O)cc1 | nt | i
O=C1CC2(CCN(C(=O)c3ccc(-c4ccccc4)cc3)CC2)Oc2ccccc21 | nt | i
Cc1ccc(NC(=O)CCSc2ccccc2)cc1N1CCCCC1=O | i | +
SMILES | GIRK2 act | GluA2 TARP mod
Cc1cc(N2CCCCC2)nc(N2CCN(C(=O)Cc3ccccc3)CC2)n1 | i | +
O=C(CSc1ccc(NC(=O)c2ccco2)nn1)NCc1ccccc1Cl | i | +
O=C(c1ccc([N+](=O)[O-])cc1)N(Cc1ccncc1)c1nc2c(F)cccc2s1 | i | i
COc1ccccc1OCCn1c(C2CC(=O)N(Cc3ccc(F)cc3)C2)nc2ccccc21 (stereo not drawn) | i | nt
CSc1ccccc1CN1CCC(CNC(=O)/C=C/c2ccccc2)CC1 | i | +
O=S(=O)(NCC(O)(c1ccco1)C1CC1)c1cccc(C(F)(F)F)c1 (stereo not drawn) | i | +
COc1ccc(-c2ccc(=O)n(Cc3cc(C)ccc3C)n2)cc1 | i | +
CC(=O)c1ccc(N2CCN(C(=O)c3ccc(Cn4c(=O)[nH]c5ccccc5c4=O)cc3)CC2)cc1 | i | i
COc1cc(Br)c(/C=C/c2ccc3cccc(O)c3n2)cc1OC | nt | i
O=S(=O)(c1cccs1)N1CCN(Cc2nnnn2-c2ccc(F)cc2)CC1 | i | +
Cc1ccc(C)c(S(=O)(=O)Nc2ccc(C(=O)NCCc3ccccc3)cc2)c1 | nt | i
COc1ccc(OC)c2sc(N(CCN3CCOCC3)C(=O)CCc3ccccc3)nc12 | nt | i
Cc1ccc(S(=O)(=O)CCCC(=O)N(CCN(C)C)c2nc3ccc([N+](=O)[O-])cc3s2)cc1 | i | +
CCCC(=O)NCCOc1ccc2nnc(-c3cccc(OC)c3)n2n1 | i | i
COc1cc(/C=C/C(=O)N2CCC(C)CC2)ccc1OCc1ccccc1 | i | +!
CCOC(=O)N1CCN(CC(O)COC2CC3CCC2(C)C3(C)C)CC1 (stereo not drawn) | i | i
O=C(Cc1cccc2ccccc12)NCC1CCN(c2ncccn2)CC1 | i | i
COC(=O)c1ccc(C(=O)NCC(O)(c2ccco2)C2CC2)cc1 (stereo not drawn) | i | i
O=C(Cc1cc(-c2ccccc2)on1)Nc1ccc(F)c(C(F)(F)F)c1 | i | nt
COc1cn(CC(=O)Nc2ccc(F)cc2F)c(CSc2ccc(F)cc2)cc1=O | i | i
COc1ccc(CCS(=O)(=O)NCC2CCN(C3CCCC3)CC2)cc1 | i | +
Cc1cc(NC(=O)C(=O)NCC(c2cccc3ccccc23)N(C)C)c2ccccc2n1 (stereo not drawn) | i | nt
O=C(Nc1ccc(Nc2ccccc2)cc1)c1ccoc1 | i | +
COc1ccccc1-c1ccc(N2CCC(C(=O)N3CCN(c4ccccc4OC)CC3)CC2)nn1 | i | i
O=S(=O)(Cc1ccccc1)NCC(c1ccco1)N1CCOCC1 (stereo not drawn) | i | i
SMILES | GIRK2 act | GluA2 TARP mod
COc1ccccc1NC(=O)N1CCN(c2ccc3nnc(-c4ccco4)n3n2)CC1 | i | i
Cc1cccn2c(=O)c(/C=N/O)c(NCCO)nc12 | nt | i
COc1cccc(C(=O)Nc2nc3ncccc3cc2-c2ccccc2)c1 | i | +
COc1ccc(CCS(=O)(=O)NCC2CCN(C(=O)c3ccccc3F)CC2)cc1 | i | +
Cc1nc(NCCNC(=O)c2ncccn2)cc(N2CCOCC2)n1 | i | +
O=C(CSc1ccc(-c2cccnc2)nn1)Nc1ccc(OC(F)(F)F)cc1 | nt | i
COc1ccc(C(=O)/C=C/c2ccc(F)cc2)c(O)c1 | nt | i
COCCNC(=O)C(=O)Nc1c2c(nn1-c1ccc(Cl)cc1)CS(=O)(=O)C2 | nt | +
N#Cc1ccc(C(=O)N(CCN2CCOCC2)c2nc3c(F)cccc3s2)cc1 | i | i
COc1cc(C(=O)Nc2ccc3c(c2)CCC(=O)N3)cc(OC)c1OC | nt | i
CC(c1ccccc1)n1c(C2CC(=O)N(C(C)(C)C)C2)nc2ccccc21 (stereo not drawn) | nt | +
Cc1cc(-c2nnc(NC(=O)c3cc4ccccc4o3)o2)nn1C | i | i
O=C(C1CC1)N1CCN(Cc2nnnn2-c2ccc(F)c(F)c2)CC1 | i | i
O=C(c1cccc(F)c1)N(CCCn1ccnc1)c1nc2c(F)cccc2s1 | i | +
COc1ccc(S(=O)(=O)N2CCCCC2CC(=O)NCc2ccccc2OC)cc1 (stereo not drawn) | nt | i
O=C(CCCCn1c(=O)c2ccccc2n(CC(=O)NC2CCCCC2)c1=O)NC1CCCCC1 | i | +
Cc1cc(C)c2c(n1)nn1c(N3CCN(CCOc4ccc(Cl)cc4)CC3)cc(C)nc21 | nt | i
